ELG1 DNA repair: blocks ELG1-dependent DNA repair in HEK293T cells | HEK293T ELG1-luciferase reporter, luminescence, 16 h; DNA damage induced by 5-fluorouridine | Potency, µM (highest dose often 46.1 µM), usual class: inhibitors | 330,000 tested, 2.3% active | AID 504467; note: nearly all actives have a fitted effect of over 55% in size
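Overnight (16 hr) co-exposure of 2,000 cells/well to 5-fluorouridine and compound at 37 °C preceded detection. Luciferase was quantified via ONE-Glo luminescence; loss of signal denotes inhibition.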
DT40 TDP1 CPT: growth inhibition of DT40 Tdp1-/-;hTDP1 cells with camptothecin (screen for TDP1 inhibitors); 420,000 tested, 12% active; chicken DT40 Tdp1-/-;hTDP1 cells + 20 nM CPT, ATP luminescence, 48 h; Potency, µM (top dose mostly 46.2 µM), actives largely listed as inhibitors; AID 686979; note: nearly all actives have a fitted effect of over 55% in size
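Chicken DT40 Tdp1-/- cells complemented with human TDP1, 400 cells/well, exposed to compounds plus 20 nM camptothecin for at least 48 h at 37 C; viability read as ATP content by CellTiter-Glo luminescence.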
HT1080NT lethal: kills 2HG-producing HT-1080-NT fibrosarcoma cells | HT-1080-NT fibrosarcoma viability, CellTiter-Glo ATP luminescence, 48 h | Potency, µM (titrated, usually from 46.1 µM), hits mostly cytotoxic | 360,000 tested, 1.6% active | AID 686970;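 note: NT is the 2HG producing partner of a matched IDH1 knockdown line; nearly all actives have a fitted effect of over 55% in size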
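Viability by CellTiter-Glo luminescence after 48 h compound exposure at 37C of HT-1080-NT cells (750/well, RPMI, 5% FBS). % activity scaled between DMSO wells and medium-only wells, then curve-fitted and categorized by curve class.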
IL-1B inflam inh: inhibitors of inflammasome signaling (IL-1 beta secretion). THP-1 LPS/ATP IL-1B secretion, AlphaLISA, 16 h; active compounds read low. activity change, % at 57.5 µM. 360,000 tested, 4.7% active; in the data active = activity change below about -50%; inconclusive = mostly about -30% to -49%
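THP-1 cells pretreated 1 hr with compounds (up to 57.5 uM final), then stimulated with LPS (250 ng/mL final) plus ATP (1.25 mM final); secreted IL-1B measured by AlphaLISA after 16 hr, decreased signal indicating inhibition.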
HT1080 IDH1KD tx: HT-1080 IDH1 knockdown cell toxicity (counter line); HT-1080 IDH1 knockdown viability, ATP luminescence, 48 h; Potency, µM (series often up to 46.1 µM), hits mostly cytotoxic; 360,000 tested, 2% active
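In this qHTS, HT-1080 cells depleted of IDH1 are exposed for 48 h at 37 °C to compound titrations. Toxicity is scored from CellTiter-Glo luminescence, with DMSO as full viability and medium alone as none.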
TDP1 cell noCPT: qHTS for Inhibitors of human tyrosyl-DNA phosphodiesterase 1 (TDP1): qHTS in cells in absence of CPT. AID 686978, 2013. 420,000 tested, 15% active. DT40 Tdp1-/- hTDP1 cells, no CPT, ATP luminescence, 48 h. Potency, µM (top dose mostly 46.2 µM), most hits filed as inhibitors; note: nearly all actives have a fitted effect of over 55% in size
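Chicken DT40 Tdp1-/- cells stably complemented with human TDP1 were seeded at 400 cells/well with DMSO in place of 20 nM camptothecin. After compound pinning, cells grew at least 48 hr at 37 °C; viability read by CellTiter-Glo luminescence.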
Hits are given with their value; 0 = inactive; ? = inconclusive; - = no result given; [ ] = another dose, or the depositor's remark. Compounds with a hit are over-represented: about 19% of the library has one in this group of screens. Unless noted, calls come from the whole dose curve; as a rule, active = well fitted curve in the direction sought with a large enough effect; inconclusive = small, poorly fitted or top-dose-only effect, or another doubt; inactive = no such curve, though single readings can be large; an effect the other way counts as inactive or inconclusive.

SMILES	ELG1 DNA repair	DT40 TDP1 CPT	HT1080NT lethal	IL-1B inflam inh	HT1080 IDH1KD tx	TDP1 cell noCPT
CNc1nc(NCCCN2CCCC2=O)c2sccc2n1	-	0	0	0	0	0
COc1cccc(-c2nc(CS(=O)(=O)CC(=O)NCCN3CCOCC3)c(C)o2)c1	0	0	0	0	0	0
COc1ccc(-c2nc3c(c(SCC(=O)Nc4cc(C)cc(C)c4)n2)Cc2c(CO)cnc(C)c2O3)cc1	-	0	-	-	-	0
Cc1c(C(=O)NN2CCCCC2)nn(-c2ccc(Cl)cc2Cl)c1-c1ccc(I)cc1	-	?	-	-	-	29.9µM
Clc1ccc(CSc2nnc(-c3ccccn3)n2Cc2ccco2)c(Cl)c1	0	?	0	0	0	29.1µM
Cn1c(C(=O)N2CCN(c3cccc(C(F)(F)F)c3)CC2)cc2sccc21	?	0	0	0	?	?
N#Cc1ccsc1NC(=O)CN1CCN(S(=O)(=O)c2ccc3ccccc3c2)CC1	0	?	0	0	0	16.4µM
Cc1[nH]c2ccccc2c1C(O)CN1CCN(c2cccc(C(F)(F)F)c2)CC1 (stereo not drawn)	15µM	23µM	?	-103	?	18µM
Cc1cc(/C=N/NC(N)=S)c(C)n1-c1ccc(Cl)cc1	0	12µM	0	0	0	18µM
COC(=O)c1c(OCC2CCCN(C)C2)cc(=O)n2c1CCN(Cc1ccc(OC)c(O)c1)CC2 (stereo not drawn)	-	0	-	-	-	0
COc1cccc(/C=N/Nc2ccc(S(=O)(=O)O)cc2)c1O	?	0	0	0	0	0
Cc1cc2c(cc1C)N(C(=O)CCl)CC(=O)N2	-	2.3µM	?	-65	23µM	2.6µM
C=Cc1ccc(Cn2c(=O)n(C)c(=O)c3sccc32)cc1	?	3.66µM	0	0	?	?
CC(C)NC(=O)c1cn(C2CCC(NC(=O)C(C)(C)C)CC2)nn1 (stereo not drawn)	-	0[9.04 µM]	-	-	-	0
COc1ccc(CCn2c(=O)c3ccccc3n(CC(=O)Nc3cccc(C)c3)c2=O)cc1OC	-	0	-	-	-	0
CS(=O)(=O)c1ccc2nc(NC(=O)CC3CCCC3)sc2c1	?	?	0	0	?	13µM
Cc1ccc(NCc2nnc(SCC(=O)NCc3ccco3)n2CC2CCCO2)c(C)c1 (stereo not drawn)	0	0	0	0	0	0
CC(=O)C1C=CC(C)(C(=O)O)C2C=C(C)C(=O)C(C)(O)C12 (stereo not drawn)	-	0	0	0	0	0
CCc1nc2ccc(C(=O)NCCN3CCNC3=O)cn2c1N(CCC(C)C)CCN(C)C	-	0	0	0	0	0
O=[N+]([O-])c1ccc(NN=CC2CCCCCC2)c([N+](=O)[O-])c1	-	14.6µM	0	0	0	13µM
CCCCNC(=O)C(=O)NCC1CCCN1S(=O)(=O)c1cccs1 (stereo not drawn)	0	0	0	0	0	0
CC(C)C[C@H]1CNC(=S)N1CC1CCCN1C[C@H](CC(C)C)N1C[C@H](Cc2ccc(O)cc2)N(CC2CCCCCC2)C1=S (stereo partly drawn)	-	23µM	0	0	0	18µM
O=C1c2ccccc2N(Cc2ccc(Cl)cc2)C2=NCCN12	0	0	0	0	0	0
Cc1ccc(C)c(N2C(=O)CC(Cc3ccccc3)C2=O)c1 (stereo not drawn)	0	0	0	0	0	0
COc1ccc(N2CCN(C(=O)c3cccc(Br)c3)CC2)c([N+](=O)[O-])c1	0	23µM	0	?	0	16µM
SMILES	ELG1 DNA repair	DT40 TDP1 CPT	HT1080NT lethal	IL-1B inflam inh	HT1080 IDH1KD tx	TDP1 cell noCPT
CCOc1cccc(N(C(=O)CNC(=O)c2ccco2)C(C(=O)NCC2CCCO2)c2ccccc2)c1 (stereo not drawn)	0	0	0	0	0	?
CC(C(=O)NCc1ccccc1Cl)n1ccc2cc(S(=O)(=O)N3CCCCC3)ccc21 (stereo not drawn)	-	16µM	-	-	-	16µM
Cc1ccc(-n2c(Cc3ccccc3)nnc2SCc2nc(-c3cccs3)no2)cc1C	-	?	-	-	-	23µM
COC(=O)C1C(=O)C2=C(CC1C)NC(C)=C(C(=O)OCCOc1ccccc1)C2c1ccc(C)o1 (stereo not drawn)	23µM	23µM	0	0	0	16µM
CCOc1ccc(N(CC(=O)N2CCCCC2)S(=O)(=O)c2ccc(Cl)cc2)cc1	0	0	0	0	0	0
Cc1ccccc1-n1c2nc(=O)[nH]c(=O)c-2cc2c(Cl)cccc21	-	0.82µM	-	-	-	0.517µM
COc1cc(C(=O)N/N=C(\C)Cc2ccccc2)cc(OC)c1OC	?	0	1.2µM	0	1µM	0
Nc1ccc(Nc2ccncc2)cc1	-	0	0	0	0	0
CCCNC(=O)N1CCC(c2nc3ccccc3s2)CC1	0	0	0	0	0	0
O=C(NCc1ccncc1)c1ccc(OCc2ccccc2)cc1	-	21µM	0	0	0	13µM
O=C(/C=C\c1cccs1)N1CCN(Cc2ccc3c(c2)OCO3)CC1	0	0	0	0	0	0
C[C@@H]1CC=C[C@@H]2[C@H]1C(=O)N(Cc1ccccc1)[C@H]2c1cccc(C#Cc2ccccc2)c1	0	29µM	0	0	?	10µM
CCCCOc1ccc(C(=O)N/C(=C/C=C/c2ccccc2)C(=O)NC)cc1	?	26µM	0	0	0	0
Cc1ccc(NNC(=O)c2cc(C(C)(C)C)nn2Cc2ccccc2)cc1	?	0	0	?	0	?
NC(=O)c1c(NC(=O)Cn2cc([N+](=O)[O-])cn2)sc2c1CCCC2	0	?	0	0	0	?
Cc1ccc(CC2S/C(=C(/C#N)C(=O)NCc3ccco3)N(c3ccccc3)C2=O)cc1 (stereo not drawn)	0	0	?	0	?	0
Cc1cc(/C=C/c2ccnc3ccccc23)ccc1N	-	8.9µM	-	-	-	20µM
CCc1ccc(/C=N\NC(=O)c2ccc(Br)o2)s1	?	?	0	0	0	23µM
Cc1ccc2c(Sc3ccc(Cl)cc3)c(C(=O)NCCC(C)C)[nH]c2c1	-	0	-	-	-	?
COc1ccc(CCNC(=O)C2CCN(S(=O)(=O)c3cccc4cccnc34)CC2)cc1OC	0	16µM	0	0	0	?
CC(=O)c1ccc(OCC(O)COc2ccc(C(C)=O)cc2)cc1	0	0	0	0	0[9.24 µM]	0
Cc1cc(Br)cn2c(Cc3ccsc3)c(-c3ccc(Cl)cc3)nc12	-	15µM	?	0	?	18µM
CCC(=O)N1CCN(c2ccc(NC(=O)c3cccs3)cc2)CC1	?	0	0	0	0	0
COc1ccccc1S(=O)(=O)N(C)C[C@@H]1OCc2cnnn2CCCC(=O)N([C@H](C)CO)C[C@@H]1C	-	0	0	0	0	0

Screens: PubChem BioAssay, National Center for Advancing Translational Sciences (NCATS)
